Whole data set: some 8,300 sequences, median “log2 fold change of degron read counts, EGFP-low vs EGFP+ sorted cells (limma voom), compound-induced degradation” near -1.1, cut for the highest 2% near 3.2. The full list was thinned out, with the highest values kept by preference.
T1: CRBN, Q96SW2
T1 chain: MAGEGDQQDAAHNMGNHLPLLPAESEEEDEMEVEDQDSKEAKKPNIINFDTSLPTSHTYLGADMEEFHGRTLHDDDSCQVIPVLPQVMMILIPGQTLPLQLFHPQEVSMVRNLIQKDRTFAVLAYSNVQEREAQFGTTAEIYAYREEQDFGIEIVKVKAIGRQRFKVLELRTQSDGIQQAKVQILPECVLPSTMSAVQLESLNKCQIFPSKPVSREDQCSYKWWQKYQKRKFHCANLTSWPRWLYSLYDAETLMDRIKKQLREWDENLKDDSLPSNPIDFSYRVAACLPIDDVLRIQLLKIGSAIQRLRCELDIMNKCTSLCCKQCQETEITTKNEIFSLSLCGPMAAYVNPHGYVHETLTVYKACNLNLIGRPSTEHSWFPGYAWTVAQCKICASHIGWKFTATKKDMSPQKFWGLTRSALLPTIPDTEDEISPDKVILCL

B1: 46F_47Y_49E_50Q_52G_53A_54M_55F_67L_, Q9UKT9 (peptide)
chain: FYCEQCGAMFTQKGNLLRHIKL
B2: 46F_47K_49P_50I_52G_53A_54R_55F_67L_, Q9UKT9 (peptide)
chain: FKCPICGARFTQKGNLLRHIKL
B3: 46F_47M_49P_50I_52G_53A_54R_55F_67L_, Q9UKT9 (peptide)
chain: FMCPICGARFTQKGNLLRHIKL
B4: 46F_47H_49P_50I_52G_53A_54R_55F_67L_, Q9UKT9 (peptide)
chain: FHCPICGARFTQKGNLLRHIKL
B5: 46F_47A_49P_50I_52G_53A_54R_55F_67L_, Q9UKT9 (peptide)
chain: FACPICGARFTQKGNLLRHIKL
B6: 46F_47Q_49P_50I_52G_53A_54R_55F_67L_, Q9UKT9 (peptide)
chain: FQCPICGARFTQKGNLLRHIKL
B7: 46F_47C_49P_50I_52G_53A_54R_55F_67L_, Q9UKT9 (peptide)
chain: FCCPICGARFTQKGNLLRHIKL
B8: 46F_47F_49P_50I_52G_53A_54R_55F_67L_, Q9UKT9 (peptide)
chain: FFCPICGARFTQKGNLLRHIKL
B9: 46F_47T_49P_50I_52G_53A_54R_55F_67L_, Q9UKT9 (peptide)
chain: FTCPICGARFTQKGNLLRHIKL
B10: 46F_47D_49P_50I_52G_53A_54R_55F_67L_, Q9UKT9 (peptide)
chain: FDCPICGARFTQKGNLLRHIKL
B11: 46F_47I_49P_50I_52G_53A_54R_55F_67L_, Q9UKT9 (peptide)
chain: FICPICGARFTQKGNLLRHIKL
B12: 46F_47I_49E_50I_52G_53R_54A_55F_67L_, Q9UKT9 (peptide)
chain: FICEICGRAFTQKGNLLRHIKL
B13: 46F_47N_49P_50V_52G_53A_54H_55F_67L_, Q9UKT9 (peptide)
chain: FNCPVCGAHFTQKGNLLRHIKL
B14: 46F_47R_49E_50Q_52G_53A_54M_55F_67L_, Q9UKT9 (peptide)
chain: FRCEQCGAMFTQKGNLLRHIKL
B15: 46F_47N_49D_50Q_52G_53A_54A_55F_67L_, Q9UKT9 (peptide)
chain: FNCDQCGAAFTQKGNLLRHIKL
B16: 46L_47H_49E_50I_52G_53F_54H_55C_67L_, Q9UKT9 (peptide)
chain: LHCEICGFHCTQKGNLLRHIKL
B17: 46L_47C_49N_50Q_52G_53F_54E_55C_67L_, Q9UKT9 (peptide)
chain: LCCNQCGFECTQKGNLLRHIKL
B18: 46F_47M_49D_50V_52G_53A_54A_55F_67L_, Q9UKT9 (peptide)
chain: FMCDVCGAAFTQKGNLLRHIKL
B19: 46F_47C_49E_50V_52G_53A_54D_55F_67L_, Q9UKT9 (peptide)
chain: FCCEVCGADFTQKGNLLRHIKL
B20: 46L_47Q_49N_50Q_52G_53F_54C_55C_67L_, Q9UKT9 (peptide)
chain: LQCNQCGFCCTQKGNLLRHIKL
B21: 46F_47K_49N_50Q_52G_53H_54R_55F_67L_, Q9UKT9 (peptide)
chain: FKCNQCGHRFTQKGNLLRHIKL
B22: 46F_47K_49P_50V_52G_53A_54K_55F_67L_, Q9UKT9 (peptide)
chain: FKCPVCGAKFTQKGNLLRHIKL
B23: 46F_47H_49P_50V_52G_53A_54K_55F_67L_, Q9UKT9 (peptide)
chain: FHCPVCGAKFTQKGNLLRHIKL
B24: 46F_47D_49P_50V_52G_53A_54K_55F_67L_, Q9UKT9 (peptide)
chain: FDCPVCGAKFTQKGNLLRHIKL
B25: 46F_47G_49P_50V_52G_53A_54K_55F_67L_, Q9UKT9 (peptide)
chain: FGCPVCGAKFTQKGNLLRHIKL
B26: 46F_47A_49P_50V_52G_53A_54K_55F_67L_, Q9UKT9 (peptide)
chain: FACPVCGAKFTQKGNLLRHIKL
B27: 46F_47E_49P_50V_52G_53A_54K_55F_67L_, Q9UKT9 (peptide)
chain: FECPVCGAKFTQKGNLLRHIKL
B28: 46F_47V_49P_50V_52G_53A_54K_55F_67L_, Q9UKT9 (peptide)
chain: FVCPVCGAKFTQKGNLLRHIKL
B29: 46F_47N_49P_50V_52G_53A_54K_55F_67L_, Q9UKT9 (peptide)
chain: FNCPVCGAKFTQKGNLLRHIKL
B30: 46F_47F_49P_50V_52G_53A_54K_55F_67L_, Q9UKT9 (peptide)
chain: FFCPVCGAKFTQKGNLLRHIKL
B31: 46F_47W_49P_50V_52G_53A_54K_55F_67L_, Q9UKT9 (peptide)
chain: FWCPVCGAKFTQKGNLLRHIKL
B32: 46F_47Q_49P_50V_52G_53A_54K_55F_67L_, Q9UKT9 (peptide)
chain: FQCPVCGAKFTQKGNLLRHIKL
B33: 46F_47M_49P_50V_52G_53A_54K_55F_67L_, Q9UKT9 (peptide)
chain: FMCPVCGAKFTQKGNLLRHIKL

Target: T1, CRBN, Q96SW2
Experiment: log2 fold change of degron read counts, EGFP-low vs EGFP+ sorted cells (limma voom), compound-induced degradation; higher = more compound-induced degradation of the degron-EGFP fusion; degrons are variants of IKZF1/3 zinc finger 2; compound dose not given here
Details: Jurkat, 18 h
[1] = compound: compound 19 (5-tert-butyl-thalidomide)
[2] = compound: compound 22 (5-morpholino-thalidomide)
[3] = compound: compound 33 (diphenyl IMiD analogue)
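Also: pooled lentiviral library of zinc finger degron-EGFP fusions in mCherry-positive Jurkat cells, FACS-sorted after compound exposure, with degron abundance counted by next-generation sequencing.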

Sequence | log2 fold change of degron read counts [1] | log2 fold change of degron read counts [2] | log2 fold change of degron read counts [3] | log2 fold change of degron read counts (compound: thalidomide)
B1 | 0.643 | 1.04 | 0.255 | -1.7
B2 | -2.04 | -2.6 | -2.42 | -1.57
B3 | -0.0501 | 0.185 | 1.05 | 1.11
B4 | 2.37 | 2.5 | 0.881 | 0.851
B5 | 3.72 | 2.53 | -0.174 | 1.31
B6 | -0.209 | 2.05 | 1.18 | 3.55
B7 | 2.53 | 2.75 | 1.8 | 2.55
B8 | 3.13 | 3.35 | 1.51 | 1.26
B9 | 1.24 | 2.95 | 1.72 | 3
B10 | 3.35 | 1.87 | 1.6 | 2.76
B11 | 0.0922 | 2.32 | 1.27 | 2.63
B12 | -2.83 | -1.59 | -1.38 | -0.306
B13 | 2.14 | 0.242 | 0.245 | 0.138
B14 | -2.73 | -3.44 | -1.59 | -1.56
B15 | -1.89 | -2.81 | -2.8 | -2.92
B16 | 1.32 | 1.17 | 1.52 | 1.23
B17 | -2.68 | -2.78 | -2.7 | -2.45

Sequence | log2 fold change of degron read counts [1] | log2 fold change of degron read counts [2] | log2 fold change of degron read counts [3] | log2 fold change of degron read counts (compound: thalidomide)
B18 | -0.0468 | 1.05 | 2.19 | -0.154
B19 | -0.0408 | -0.873 | 0.0623 | -0.497
B20 | -2.28 | -2.29 | -2.54 | -1.12
B21 | -2.45 | -2.52 | -2.56 | -2.52
B22 | -1.68 | -2.82 | -3.08 | -1.18
B23 | 2.35 | 1.96 | 0.171 | 0.556
B24 | 1.65 | 0.129 | -0.726 | 1.92
B25 | 3.82 | 1.67 | -0.46 | 1.12
B26 | 3.4 | 1.28 | -1.29 | 0.727
B27 | -0.0658 | -1.21 | -0.306 | 2.62
B28 | -0.585 | 1.91 | -0.53 | 2.09
B29 | 1.67 | 0.844 | -1.26 | 0.347
B30 | 2.79 | 2.64 | 0.946 | 0.56
B31 | 2.74 | 3.29 | 0.923 | 0.809
B32 | 0.186 | 2.88 | 0.361 | 3.96
B33 | -0.124 | -0.0797 | 0.661 | 0.797

From the supplement of paper PMC12645437, “Orthogonal IMiD-Degron Pairs Induce Selective Protein Degradation in Cells” (ACS Chemical Biology, 2025)
